# Measured values published in PubChem BioAssay (NCI).
# This is part of a sample that, as a whole, favours compounds with a hit. Of some 83,000 tested, about 20% had one in any assay.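 For each line, cells grew in 96-well plates with the test compound present at a single concentration for 48 hours.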 Unmarked numbers belong to inactive results. Calls of active or inactive are those of the source. The calls were made as follows: active = growth percent below 10; inactive = the rest.
# Test system: MALME-3M melanoma
# Experiment: NCI-60 one-dose screen, 48 h (100 = growth as untreated, 0 = no growth, -100 = all killed)
# Conditions: 10 µM unless noted
row,Compound,growth
1,COc1ccc(N=C2CSc3nnc(-c4cc(F)c(Cl)cc4Cl)n3N2)cc1,-45.1% (active)
2,Nc1c(C(=O)Nc2cccc(Cl)c2)sc2nc3c(cc12)C(=O)CCC3,49.7%
3,COc1ccc(CNc2c3ccccc3nc3ccc(OC)cc23)cc1,7.06% (active)
4,CCOC(=O)c1cc(C(=O)OCC)c(C)nc1C,104%
5,NC(=O)N/N=C\c1ccc([N+](=O)[O-])o1,73%
6,Cc1ccc(NC(=O)c2sc3nc4c(cc3c2N)C(=O)CCC4)cc1Cl,112%
7,COc1ccc(-n2c(COc3ccc(F)cc3)n[nH]c2=S)cc1,115%
8,COc1ccccc1-[n+]1cc(-c2ccc(-c3ccccc3)cc2)n2c1CCCCC2,0.879% (active)
9,Nc1cc(C(=O)O)cc(C(=O)O)c1,92.8%
10,CN(C)c1nc(-c2cccs2)n2nc(-c3ccco3)cc2n1,121%
11,O=C(Nc1cccc(-n2ccc3c(NC(=O)c4ccccc4)nccc32)c1)c1ccc(N2CCOCC2)c(C(F)(F)F)c1,53.4%
12,CNC(=O)c1c(NC(=O)c2ccc(C(C)C)cc2)sc2c1CCC(=O)C2,-45.3% (active)
13,CC(CN1CCN(CC(C)Nc2ccnc3cc(Cl)ccc23)CC1)Nc1ccnc2cc(Cl)ccc12 (stereo not drawn),-55.5% (active)
14,Cc1c2c(cc3c1[nH]c1ccccc13)C=NCC2,103%
15,CC(C)c1ccc2c(c1)CCC1C2CCCC1(C)NCc1ccccc1 (stereo not drawn),-32.3% (active)
16,CC1(C)OC2OC3C(CN)OC(c4ccccc4)OC3C2O1 (stereo not drawn),120%
17,O=C1Nc2ccc(Br)cc2/C1=N/c1nc(-c2ccccc2)cs1,101%
18,CS(=O)(=O)c1ccc(C(=O)N/N=C/c2ccccc2Cl)cc1,100%
19,Cc1ccc(Nc2cccc3ccccc23)cc1,94.2%
20,CCCCc1nc(Cl)c(C2CC(c3ccc(S(N)(=O)=O)cc3)=NN2c2ccc(C#N)cc2)[nH]1 (stereo not drawn),105%

row,Compound,growth
1,O/N=C1\c2ccccc2-c2ccc(Br)cc21,103%
2,CCN(CC)CCCC(C)Nc1c(-c2ccccc2)cnc2cc(Cl)ccc12 (stereo not drawn),-6.83% (active)
3,OC(COCc1ccccc1)COCc1ccccc1,105%
4,O=C(CC(=O)c1cccc(Cl)c1)c1cccc(Cl)c1,64.5%
5,O=C1CCCN1C1CCN2CCCc3cccc1c32 (stereo not drawn),94.2%
6,CC(C)(C)[Si](C)(C)OC1[C@@H](CNC(N)=O)O[C@@H](n2cnc3c(NC(=O)Nc4ccccc4)ncnc32)[C@H]1O[Si](C)(C)C(C)(C)C (stereo partly drawn),75.4%
7,NC(CCC(=O)NC(CS)C(=O)NCC(=O)O)C(=O)O (stereo not drawn),122%
8,C/C(=N\NC(=O)CSc1nc2ccccc2c(=O)n1CCc1ccc(S(N)(=O)=O)cc1)c1ccc(Br)cc1,54.4%
9,CC(C)CCSc1nc(Nc2ccccc2)c(C#N)c(-c2ccc(F)cc2)n1,68.4%
10,CCOC(=O)C1OC2(CCCC2)OC1C(=O)OCC (stereo not drawn),107%
11,CS(=O)(=O)c1ccc(C(=O)N/N=C/c2ccccc2O)cc1,63.5%
12,O=C(NCCN1CCCC1)n1cc(-c2ccncc2)c(-c2cc(O)cc(Cl)c2)n1,9.44% (active)
13,C[C@@H]1N=C(c2ccc3ccccc3c2)Nc2nc3ccccn3c2C1=O,42.3%
14,CNCCCn1c2c(c3ccc(Cl)cc3c1=O)C(=O)c1cc(OC)cnc1-2,72.8%
15,CC(=O)Oc1ccccc1C(=O)Nc1ncc([N+](=O)[O-])s1,-10.6% (active)
16,O=C1/C(=C/c2ccccc2)SC(=Nc2ccccc2)N1Nc1ccccc1,-14.6% (active)
17,Oc1c(C(Nc2cccc3ccccc23)c2ccccc2)ccc2cccnc12 (stereo not drawn),31.7%
18,COc1ccc(CC2c3cc(OC)c(OC)cc3CC[N+]2(C)CCC(=O)OCCCCCOC(=O)CC[N+]2(C)CCc3cc(OC)c(OC)cc3C2Cc2ccc(OC)c(OC)c2)cc1OC (stereo not drawn),99.6%
19,CCn1c(Cc2ccccc2Nc2c(Cl)cccc2Cl)nnc1SCC(=O)Nc1ccccc1C(F)(F)F,100%

# Test system: MDA-MB-231 breast
# Experiment: as above
# Conditions: 10 µM unless noted
row,Compound,growth
1,COc1ccc(N=C2CSc3nnc(-c4cc(F)c(Cl)cc4Cl)n3N2)cc1,-4.51% (active)
2,Nc1c(C(=O)Nc2cccc(Cl)c2)sc2nc3c(cc12)C(=O)CCC3,43.9%
3,COc1ccc(CNc2c3ccccc3nc3ccc(OC)cc23)cc1,23.6%
4,CCOC(=O)c1cc(C(=O)OCC)c(C)nc1C,107%
5,NC(=O)N/N=C\c1ccc([N+](=O)[O-])o1,122%
6,Cc1ccc(NC(=O)c2sc3nc4c(cc3c2N)C(=O)CCC4)cc1Cl,113%
7,COc1ccc(-n2c(COc3ccc(F)cc3)n[nH]c2=S)cc1,89.3%
8,COc1ccccc1-[n+]1cc(-c2ccc(-c3ccccc3)cc2)n2c1CCCCC2,19.1%
9,Nc1cc(C(=O)O)cc(C(=O)O)c1,102%
10,CN(C)c1nc(-c2cccs2)n2nc(-c3ccco3)cc2n1,82.6%
11,O=C(Nc1cccc(-n2ccc3c(NC(=O)c4ccccc4)nccc32)c1)c1ccc(N2CCOCC2)c(C(F)(F)F)c1,20.8%
12,CNC(=O)c1c(NC(=O)c2ccc(C(C)C)cc2)sc2c1CCC(=O)C2,-55.9% (active)
13,CC(CN1CCN(CC(C)Nc2ccnc3cc(Cl)ccc23)CC1)Nc1ccnc2cc(Cl)ccc12 (stereo not drawn),-19% (active)
14,Cc1c2c(cc3c1[nH]c1ccccc13)C=NCC2,90.4%
15,CC(C)c1ccc2c(c1)CCC1C2CCCC1(C)NCc1ccccc1 (stereo not drawn),39.8%
16,CC1(C)OC2OC3C(CN)OC(c4ccccc4)OC3C2O1 (stereo not drawn),101%
17,O=C1Nc2ccc(Br)cc2/C1=N/c1nc(-c2ccccc2)cs1,77%
18,CS(=O)(=O)c1ccc(C(=O)N/N=C/c2ccccc2Cl)cc1,93.6%
19,Cc1ccc(Nc2cccc3ccccc23)cc1,88.5%
20,CCCCc1nc(Cl)c(C2CC(c3ccc(S(N)(=O)=O)cc3)=NN2c2ccc(C#N)cc2)[nH]1 (stereo not drawn),88%

row,Compound,growth
1,O/N=C1\c2ccccc2-c2ccc(Br)cc21,107%
2,CCN(CC)CCCC(C)Nc1c(-c2ccccc2)cnc2cc(Cl)ccc12 (stereo not drawn),63.1%
3,OC(COCc1ccccc1)COCc1ccccc1,108%
4,O=C(CC(=O)c1cccc(Cl)c1)c1cccc(Cl)c1,45.2%
5,O=C1CCCN1C1CCN2CCCc3cccc1c32 (stereo not drawn),101%
6,CC(C)(C)[Si](C)(C)OC1[C@@H](CNC(N)=O)O[C@@H](n2cnc3c(NC(=O)Nc4ccccc4)ncnc32)[C@H]1O[Si](C)(C)C(C)(C)C (stereo partly drawn),77.9%
7,NC(CCC(=O)NC(CS)C(=O)NCC(=O)O)C(=O)O (stereo not drawn),117%
8,C/C(=N\NC(=O)CSc1nc2ccccc2c(=O)n1CCc1ccc(S(N)(=O)=O)cc1)c1ccc(Br)cc1,36.9%
9,CC(C)CCSc1nc(Nc2ccccc2)c(C#N)c(-c2ccc(F)cc2)n1,46.2%
10,CCOC(=O)C1OC2(CCCC2)OC1C(=O)OCC (stereo not drawn),95.7%
11,CS(=O)(=O)c1ccc(C(=O)N/N=C/c2ccccc2O)cc1,47.4%
12,O=C(NCCN1CCCC1)n1cc(-c2ccncc2)c(-c2cc(O)cc(Cl)c2)n1,80.8%
13,C[C@@H]1N=C(c2ccc3ccccc3c2)Nc2nc3ccccn3c2C1=O,52.5%
14,CNCCCn1c2c(c3ccc(Cl)cc3c1=O)C(=O)c1cc(OC)cnc1-2,77.3%
15,CC(=O)Oc1ccccc1C(=O)Nc1ncc([N+](=O)[O-])s1,26.9%
16,O=C1/C(=C/c2ccccc2)SC(=Nc2ccccc2)N1Nc1ccccc1,12.1%
17,Oc1c(C(Nc2cccc3ccccc23)c2ccccc2)ccc2cccnc12 (stereo not drawn),17.8%
18,COc1ccc(CC2c3cc(OC)c(OC)cc3CC[N+]2(C)CCC(=O)OCCCCCOC(=O)CC[N+]2(C)CCc3cc(OC)c(OC)cc3C2Cc2ccc(OC)c(OC)c2)cc1OC (stereo not drawn),92.2%
19,CCn1c(Cc2ccccc2Nc2c(Cl)cccc2Cl)nnc1SCC(=O)Nc1ccccc1C(F)(F)F,84.8%
